Reference: paper PMC4336329 (PLoS ONE, 2015)
In all, about 310,000 compounds went through this assay and about 14,000 (4.5%) showed an effect of 50% or more. Effects have a minus sign here. Many of the other results were omitted from the sample, so strong results are more common in it than they were.

Biological target: human ether-à-go-go-related gene (hERG) potassium channel (human, UniProt Q12809)
Assay: primary screen, population patch clamp on CHO cells stably expressing hERG; higher = less effect of the substance
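Also: peak tail current of the secondary pulse compared with the same well before compound.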

Sequence of human ether-à-go-go-related gene (hERG) potassium channel (Q12809 whole entry, looked up): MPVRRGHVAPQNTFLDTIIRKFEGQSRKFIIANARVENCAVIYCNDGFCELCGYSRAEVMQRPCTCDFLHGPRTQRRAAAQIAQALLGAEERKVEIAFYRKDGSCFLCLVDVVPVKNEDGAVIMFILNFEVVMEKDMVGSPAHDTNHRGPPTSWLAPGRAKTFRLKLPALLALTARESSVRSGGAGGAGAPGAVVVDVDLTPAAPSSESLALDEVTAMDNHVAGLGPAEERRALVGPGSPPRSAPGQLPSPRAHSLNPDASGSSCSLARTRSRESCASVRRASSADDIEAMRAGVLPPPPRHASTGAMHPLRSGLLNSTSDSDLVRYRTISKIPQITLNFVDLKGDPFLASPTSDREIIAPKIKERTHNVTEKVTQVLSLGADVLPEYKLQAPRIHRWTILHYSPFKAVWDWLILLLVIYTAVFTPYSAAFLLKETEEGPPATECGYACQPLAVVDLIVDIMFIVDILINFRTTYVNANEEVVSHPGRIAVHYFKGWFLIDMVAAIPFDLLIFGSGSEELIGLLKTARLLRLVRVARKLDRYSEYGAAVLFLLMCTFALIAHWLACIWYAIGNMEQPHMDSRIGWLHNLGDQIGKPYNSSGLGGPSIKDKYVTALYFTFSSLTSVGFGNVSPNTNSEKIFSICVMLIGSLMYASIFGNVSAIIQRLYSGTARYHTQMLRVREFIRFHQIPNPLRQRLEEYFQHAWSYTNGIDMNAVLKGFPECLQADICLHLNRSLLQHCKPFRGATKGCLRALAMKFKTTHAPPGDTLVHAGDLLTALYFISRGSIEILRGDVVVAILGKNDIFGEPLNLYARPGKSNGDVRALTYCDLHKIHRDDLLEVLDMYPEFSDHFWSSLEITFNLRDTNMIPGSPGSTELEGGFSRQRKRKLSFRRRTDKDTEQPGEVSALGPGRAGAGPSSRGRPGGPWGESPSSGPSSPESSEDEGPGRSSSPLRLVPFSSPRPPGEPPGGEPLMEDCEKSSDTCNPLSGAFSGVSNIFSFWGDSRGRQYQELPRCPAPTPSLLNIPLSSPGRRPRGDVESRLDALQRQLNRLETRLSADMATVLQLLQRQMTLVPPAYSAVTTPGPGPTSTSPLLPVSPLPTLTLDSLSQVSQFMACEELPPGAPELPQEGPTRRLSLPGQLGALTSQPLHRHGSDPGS

Row | Structure (SMILES) | hERG current change (%, negative = inhibition) at 10uM [%]
1 | O=[N+]([O-])c1ccc(NCCNCCOc2nonc2-c2ccccc2)c([N+](=O)[O-])c1 | -68.6
2 | COC(=O)CCCC(=O)N1CCCC(N(C)CCc2ccccc2)C1 (stereo not drawn) | -40.6
3 | O=C(c1ccc([N+](=O)[O-])cc1[N+](=O)[O-])n1cnc2ccccc21 | -16.4
4 | Cc1ccc(C(=O)c2sc3c(c2N)c(=O)[nH]c(=O)n3CCc2ccccc2)cc1 | 12.2
5 | COc1ccc(C/C(N)=N/OC(=O)Cc2ccccc2)cc1 | -7.03
6 | COc1cccc(CN2CCN(C(=O)Nc3ccc([N+](=O)[O-])cc3)CC2)c1 | -57.2
7 | CCCCN(C)CCNC(=O)CN1C(=O)CSc2ccc(S(=O)(=O)N3CCCC3)cc21 | -3.28
8 | COc1ccccc1NS(=O)(=O)c1cc(-c2cnc(C3CC3)o2)ccc1C | 3.37
9 | Cc1ccc(-n2c(Cc3noc4ccccc34)n[nH]c2=S)cc1 | 8.59
10 | O=C(O)C(=O)O.O=C(c1ccccc1)N1CCN(C2CCCCCC2)CC1 | -28.8
11 | COc1ccc(S(=O)(=O)Nc2cc3c4c(c2)CCN4C(=O)CC3)cc1OC | -7.56
12 | CCOc1ncccc1C(=O)OCC(=O)c1cc(C)n(Cc2ccco2)c1C | -7.34
13 | CC(=O)OCc1cc2cccc(C)c2[nH]c1=O | -9.76
14 | Cc1ccc(NC(=O)Nc2cccc(Cl)c2)c(C(=O)O)c1 | 19.6
15 | Cc1ccc(CNC(=O)C2CCN(S(=O)(=O)c3ccc(Br)s3)CC2)cc1 | 3.77
16 | Cc1ccc(-c2noc(CN3CCCCC3)n2)cc1 | 34.6
17 | O=C(COC(=O)c1cc([N+](=O)[O-])ccc1N1CCOCC1)NCCc1ccccc1 | -45.4
18 | CC(=O)Nc1ccc(NC(=O)CSc2ccc(-c3cccs3)nn2)cc1 | 11.4
19 | CCOC(=O)N1CCN(C(=O)C2CCN(Cc3ccc(O)c(OCC)c3)CC2)CC1.O=C(O)C(=O)O | 20.2
20 | COc1ccc2ccccc2c1CNCc1ccccn1.Cl | -51.8
21 | Cc1cc(C[n+]2cc(Br)ccc2N)c2ncccc2c1.[Br-] | -68
22 | Cc1ccc(S(=O)(=O)N(C)C)cc1NC(=O)CN1C(=O)NC(Cc2ccccc2)C1=O (stereo not drawn) | 8.61
23 | Cc1cccc(N(CC(=O)N/N=C/c2ccccc2C(=O)O)S(C)(=O)=O)c1C | -28.9
24 | O=C(O)C(=O)O.O=S(=O)(c1ccc(Cl)cc1)N(CCCN1CCOCC1)Cc1cccs1 | -63.7
25 | CC(=NCCCn1ccnc1)C1=C(O)c2ccccc2C1=O | -68
26 | N#Cc1nc(-c2ccco2)oc1NCCN1CCOCC1 | 7.46

Row | Structure (SMILES) | hERG current change (%, negative = inhibition) at 10uM [%]
27 | COc1ccc(CCNC(=O)/C(=C/c2cccnc2)NC(=O)c2ccccc2)cc1OC | -3.35
28 | Cc1cc(NCCCN2CCOCC2)n2ncc(-c3ccc(Cl)cc3)c2n1 | 0.66
29 | CN(CCC#N)C(=O)CSc1nc2scc(-c3ccccc3)c2c(=O)[nH]1 | -12.6
30 | CCOc1cccc(=[NH+]C2CCCCC2)c2c(C)[nH]c(C)c12.[O-][Cl+3]([O-])([O-])[O-] | -70.3
31 | Nc1nc(NCc2ccccc2)nc(NCc2ccccc2)c1[N+](=O)[O-] | 16.2
32 | CS(=O)(=O)c1ccc(S(=O)(=O)N2CCC(CO)(CCCc3ccccc3)CC2)cc1 | -41.4
33 | Nc1c(C(=O)NCCN2CCOCC2)c2nc3ccccc3nc2n1-c1ccccc1 | -52
34 | CCOC(=O)c1cnc2c(C)cc(Cl)cc2c1NCCCN1CCOCC1 | 1.44
35 | COc1ccccc1NC(=O)CSc1nnc(CC(=O)Nc2ccccc2F)n1C | 11.4
36 | COc1ccccc1NC(=O)C(C)N1C(=O)c2ccccc2C1=O (stereo not drawn) | 5.76
37 | O=C(c1ccc([N+](=O)[O-])cc1)N1CCN(c2ncccn2)CC1 | -77.8
38 | CN(CC(=O)Nc1cccc(F)c1)CC(=O)Nc1cccc([N+](=O)[O-])c1 | -39.7
39 | Cc1ccc(S(=O)(=O)N(C)CC(=O)NCCCn2ccnc2)cc1 | 9.92
40 | Oc1cccc(C2c3[nH]c4ccccc4c3CCN2Cc2ccoc2)c1 (stereo not drawn) | -29.6
41 | CCOc1ccc(C(=O)c2cc([N+](=O)[O-])ccc2N2CCOCC2)cc1 | -20.4
42 | O=C(CNC(=O)c1cccc(F)c1)OCC(=O)N1CCCc2ccccc21 | -0.321
43 | CCCCn1c(C)c(C(=O)OCC)c2c(CN3CCCC3)c(O)ccc21 | -72
44 | O=S(=O)(Cc1cc(NCc2ccccc2)nc(-c2ccncc2)n1)c1ccccc1 | 20.3
45 | Cn1c(NCc2ccccc2)nc2c1c(=O)n(Cc1ccc(Br)cc1)c(=O)n2C | 4.56
46 | CN(C)S(=O)(=O)c1ccc(C(=O)Nc2cc(S(=O)(=O)Nc3ccccc3Cl)ccc2N2CCCCC2)cc1 | 25.5
47 | O=C(NCc1ccccn1)C1CC(=O)N(C2CCCC2)C1 (stereo not drawn) | 9.62
48 | CCCOc1ccc(C(C)=O)cc1CN1CCOCC1.Cl | 2.99
49 | CCCNC(=O)Cc1ccsc1 | 9.93
50 | Cc1ccc(-c2nnc(CSc3nnc(COc4ccccc4)n3-c3ccc(C)cc3)o2)cc1 | -7.47
51 | CCOc1cc(S(=O)(=O)NCCCn2ccnc2)ccc1Cl | -64
